# From PubChem
# Rango-impB inh: Rango-importin beta binding inhibition; Q14974; Rango CFP/YFP FRET sensor + importin beta, 45 min; Potency, µM (titrated, usually from 92.2 µM), for the others: at the highest dose inhibition of complex formation; hit rate 0.031% among 340,000; AID 540263;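 further: 0% = DMSO wells and 100% = buffer wells lacking importin beta; nearly all actives have a fitted effect of over 15% in size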
#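 FRET biosensor Rango (snurportin 1 IBB between N-terminal EYFP and C-terminal Cerulean), 50 nM in PBS/1 mM DTT/0.02% Tween-20/0.1% BSA, preincubated 5 min RT with compound; 0.125 microM importin beta added, 45 min RT, CFP/YFP FRET ratio read.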
# Rango dissoc inh: prevents RanGTP from dissociating the Rango-importin beta complex | Biochemical FRET Rango-importin beta, RanGTP-induced dissociation | hit rate 0.071% among 340,000 | O95149+P62826 | Potency, µM (titrated, usually from 46.1 µM), without a hit: top-dose activity change, negative = inhibition; further: % of control where 0% means no effect; nearly all actives have a fitted effect of over 45% in size
#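 Rango FRET biosensor (snurportin-1 IBB flanked by N-terminal EYFP and C-terminal CFP10) at 0.1 uM, with 0.25 uM importin beta in PBS, 1mM DTT, 0.02% Tween-20, 0.1% BSA. 0.6 uM Ran, 2mM GTP and 0.2 uM RCC1 were then added for 45 min at room temperature. Inhibition read as loss of FRET rise.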
# ClpP mod: qHTS Assay for Activators of ClpP. purified B. subtilis ClpP, FRET peptide cleavage, 20 min. AID 651965, 2013. Potency, µM (highest dose often 57.5 µM), inactives show top-dose activity change, negative = active. ATP-dependent Clp protease proteolytic subunit (Bacillus subtilis (strain 168)), P80244. hit rate 1.9% among 340,000; active means well fitted falling curve with a large enough effect; inconclusive means small, poorly fitted or top-dose-only effect; inactive means no such curve, though single readings can be large or run the other way; further: the source files actives as falling curves though it sought activators and does not explain the sign; nearly all actives have a fitted effect of over 65% in size
# Target sequence (P80244 whole entry, looked up): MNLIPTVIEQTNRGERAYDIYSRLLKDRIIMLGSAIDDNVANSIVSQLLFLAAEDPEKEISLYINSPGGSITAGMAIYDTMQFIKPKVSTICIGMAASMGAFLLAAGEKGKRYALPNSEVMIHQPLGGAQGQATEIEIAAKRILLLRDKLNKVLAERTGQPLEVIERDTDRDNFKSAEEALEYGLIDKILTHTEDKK
#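 FRET quenching reversal measured ClpP activation: 10 microg/mL B. subtilis ClpP at pH 8 with the FRET-FV decapeptide, read at 430 nm after 320 nm excitation. The 20-min minus 0-min signal was scaled between DMSO/no-enzyme wells and ADEP (5.8 microM final).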
# ALOX12 inh: inhibitors of human 12S-lipoxygenase ALOX12 | purified 12hLO, xylenol orange hydroperoxide absorbance | Potency, µM (top dose mostly 108 µM), for inactives: at the top dose activity change, negative = inhibition, actives largely listed as inhibitors | hit rate 1.1% among 580,000; active means well fitted curve in the direction sought with a large enough effect; inconclusive means small, poorly fitted or top-dose-only effect, or another doubt; inactive means no such curve, though single readings can be large; an effect the other way counts as inactive or inconclusive; further: on the % scale 0 is the no-effect control and ±100 the full control effect
#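 Purified human 12hLO (150 nM final) in 25 mM Hepes, 0.01% Triton X-100, pH 7.0 was preincubated 15 min at room temperature with compound. Then 40 uM arachidonic acid was added, 30 min. Hydroperoxide was read by Fe-XO absorbance ratio 573/405 nm.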
# TDP1 inh: blocks human tyrosyl-DNA phosphodiesterase 1 | Q9NUW8 | recombinant TDP1, AlphaScreen DNA substrate cleavage | Potency, µM (titrated, usually from 130 µM), without a hit: at the highest dose activity change, negative = inhibition, actives largely listed as inhibitors | hit rate 0.28% among 350,000 | AID 485290; active means well fitted curve in the direction sought with a large enough effect; inconclusive means small, poorly fitted or top-dose-only effect, or another doubt; inactive means no such curve, though single readings can be large; an effect the other way counts as inactive or inconclusive; further: on the % scale 0 is the no-effect control and ±100 the full control effect; nearly all actives have a fitted effect of over 40% in size
#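 Tdp1 1 nM final; 15 min RT w/ cpd; substrate 15 nM, 5 min; beads 10 ug/ml, 10 min; AlphaScreen read. Neg ctrl: no enzyme.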
# TSG101-PTAP inh: blocks PTAP/TSG101 interaction to inhibit HIV-1 budding | Q99816 | Fluorescence polarization, FITC-PTAP peptide / Tsg101 binding | Potency, µM (top dose mostly 115 µM), for inactives: top-dose activity change, negative = inhibition, most hits filed as inhibitors | 340,000 tested, under 10 active | AID 493005; active means well fitted inhibition curve with a large enough effect in the main read-out, with a control signal flat, not every such curve was filed as active; inconclusive means small, poorly fitted or top-dose-only effect, or effect the other way, or a change in a side signal; inactive means no such curve, though single readings can be large or run the other way; further: % of control where 0% means no effect
# Target sequence (Q99816 whole entry, looked up): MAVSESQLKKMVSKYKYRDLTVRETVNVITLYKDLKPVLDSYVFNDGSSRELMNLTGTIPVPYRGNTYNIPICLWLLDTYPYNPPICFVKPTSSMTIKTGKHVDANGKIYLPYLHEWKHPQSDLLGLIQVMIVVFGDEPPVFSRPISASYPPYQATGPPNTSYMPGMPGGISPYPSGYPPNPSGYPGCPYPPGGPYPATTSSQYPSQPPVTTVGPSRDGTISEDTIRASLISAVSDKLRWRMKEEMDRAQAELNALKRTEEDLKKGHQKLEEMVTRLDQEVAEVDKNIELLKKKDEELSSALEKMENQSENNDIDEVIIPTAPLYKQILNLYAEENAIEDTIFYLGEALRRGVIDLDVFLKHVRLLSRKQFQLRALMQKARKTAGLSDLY
#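 Fluorescence polarization binding of Tsg101 binding domain (10 uM final) to FITC-labeled PTAP peptide (50 nM final) in HEPES pH 7.5 buffer with NaCl, Tween 20, EDTA, TCEP. Compounds added before peptide; binding 20 min at RT.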
# Numbers without * were called inactive; ? = inconclusive; / = no result given; ! = a repeat was not active; [ ] = another dose, or the depositor's remark. Rows were chosen to be rich in hits. Some 2.4% of all compounds tested hit in one or more screens of this group. Unless noted, the call rests on the fitted dose curve. Potency means the concentration at half of the fitted maximal effect.
SMILES,Rango-impB inh,Rango dissoc inh,ClpP mod,ALOX12 inh,TDP1 inh,TSG101-PTAP inh
COc1c(Cl)cc(Cl)cc1/C=N/O,/,/,/,-24%,/,/
Cc1cccc(Cc2c(C)nc3c(C(=O)NCc4ccco4)cnn3c2C)c1,?,4%,32µM*,?,6%,-2%
CN1CCN(c2ncc3nc(-c4cn(C)c5ccccc45)c(=O)n(-c4ccccc4)c3n2)CC1,/,/,/,6.3µM*,/,/
CC(=O)Nc1ccc(CN2CCC3(C2)C(=O)N(c2ccccc2)c2ccccc23)cc1 (stereo unspecified),/,/,/,4%[6.33 µM],/,/
Cc1ccc(N2CCN(CC(O)COc3cccc(C)c3)CC2)cc1 (stereo unspecified),0%,31%,0%,-17%,8%,-7%
Cc1ccccc1OCCCn1c(CO)nc2ccccc21,-2%,-1%,-5%,7%,-3%,-1%
c1ccc(-c2nnc(-c3ccco3)n2-c2ccccc2)cc1,2%,-7%,22µM*,-7%,5%,1%
O=C1CO[C@H]2CCN(Cc3nccs3)CC[C@@H]2N1Cc1ccccc1,/,/,/,-4%[176 µM],/,/
Brc1ccc(-c2cn3c4ccccc4nc3n2CCCN2CCCC2)cc1,/,/,/,10µM*,/,/
COC[C@@H]1CCCN1c1ccc2c(c1)O[C@H](COCc1ccccc1)CN([C@@H](C)c1ccccc1)S2(=O)=O,/,/,?,26%,/,/
CCOC(=O)Nc1cc(=O)c2ccccc2o1,-1%,12%,32µM*,-27%,1%,-10%
Cc1ccc(-c2nc(SCC(=O)NCC3CCCO3)c(-c3ccc(C)cc3)[nH]2)cc1 (stereo unspecified),2%,-19%,25µM*,?,5%,-2%
COC(=O)c1ccc2c(c1)C(C)(C)C(/C=C/c1ccc(O)cc1)=[N+]2C,10%,-2%,-16%,5.6µM*,6%,48%
NC(=O)CSc1oc(-c2ccco2)nc1S(=O)(=O)c1ccc(Cl)cc1,0%,4%,-2%,28µM*,-2%,-2%
CSc1ccc(C2CC(=O)Nc3nc(N)sc32)cc1 (stereo unspecified),/,/,/,25µM*,/,/
CCOC(=O)c1ccc(-c2ccc(CO)o2)cc1,?,23%,0.71µM*,0%,3%,-6%
CN(Cc1ccccc1)S(=O)(=O)c1ccc(-c2nc(C#N)c(NCc3cccnc3)o2)cc1,/,/,/,-15%,/,/
COc1ccc(NC(=O)COC(=O)c2ccc(C)c(S(=O)(=O)N3CCCCC3)c2)cc1,-4%,-3%,1%,46%,40µM*,0%
CCc1cc2c(CN3CCN(CCO)CC3)cc(=O)oc2cc1O,?,?,14µM*,8%,8%,-2%
CCCCOC(=O)Nc1nnc(/C=C/c2ccc(OC)cc2)s1,2%,0%,32µM*,-15%,1%,-2%
O=C(NCCc1ccncc1)C1CN(C(=O)COc2ccccc2)CC12CCOCC2 (stereo unspecified),/,/,/,37%,/,/
O=[S+]([O-])(c1cccc(C(F)(F)F)c1)N1CCCC2(CC(c3ccccc3)=NO2)C1 (stereo unspecified),/,/,/,-1%[6.33 µM],/,/
O=S(=O)(c1ccc2nc(N3CCN(c4ccccc4)CC3)ccc2c1)N1CCCC1,/,/,/,3.5µM*,/,/
O=[N+]([O-])c1ccc2sc(SCc3nc4ccccn4c3Br)nc2c1,/,/,/,/,-1%,/
O=C(O)c1c2c(nc3ccccc13)/C(=C/c1cccc([N+](=O)[O-])c1)CCC2,-2%,-3%,/,40µM*,9%[0.0935 µM],-7%
SMILES,Rango-impB inh,Rango dissoc inh,ClpP mod,ALOX12 inh,TDP1 inh,TSG101-PTAP inh
O=C(O)Cc1ccc(S(=O)(=O)N2CCCC2)s1,0%,6%,-8%,-27%,10µM*,-3%
COc1ccc2oc(=O)c(-c3nnc(N)s3)cc2c1,?,?,/,-14%,-10%,-2%
O=C(c1ccc2nc3ccccc3c(=O)n2c1)N1CCN(Cc2ccc3c(c2)OCO3)CC1,?,?,20µM*,12%,6%,-3%
O=C(c1ccc(C(F)(F)F)cc1)N1CCC2(CC1)CC(c1cccc(C(F)(F)F)c1)=NO2,/,/,/,9%,/,/
COc1ccc(-n2c(-c3ccccc3F)nc3c(cnn3-c3ccc(C)cc3)c2=O)cc1,/,/,25µM*,-19%,2%,/
CCCCCCC12C(=Cc3cc4c(cc31)OCCO4)c1cc(OC)c(OC)cc1C(CC(=O)O)N2C(=O)OC (stereo unspecified),/,/,/,40µM*,/,/
C=CCNC(=O)N1CCCC(N2CCN(c3ccccc3OC)CC2)C1 (stereo unspecified),?,?,16µM*,22%,/,5%
O=C(NC1CCCCCCC1)C1CCC(Cn2cnnn2)CC1 (stereo unspecified),/,/,/,47%,/,/
Cn1cccc1CN1CCC[C@]2(N[C@H](c3ccccc3)[C@@H]3C(=O)N(Cc4ccccc4)C(=O)[C@@H]32)C1=O,/,/,0%,10µM*,/,/
Cc1cccc(NC(=O)c2cc(=O)c3cc(C)cc(C)c3o2)c1,/,/,/,-7%,/,/
CN(c1ncccc1CNC(=O)C1CCOCC1)C1CCCCC1,/,/,/,55%,/,/
COc1ccccc1CNC(=O)C1CCCN(C(=O)c2cccnc2)CCC(=O)NCC1 (stereo unspecified),/,/,/,65%,/,/
O=C(NCCc1cccnc1)c1ccc(-c2nnc3ccc(NC(=O)C4CCC4)cn23)cc1,/,/,/,57%,/,/
COc1ccc(OC)c(CNC(=O)c2ccc3c(c2)c(C)c(C)n3Cc2ccc(Cl)cc2)c1,/,/,32µM*,-11%,5%,/
Cn1c2ccccc2c2c(C(=O)N3CCN(c4ccccn4)CC3)cn(C3CCCC3)c(=O)c21,0%,3%,32µM*,0%[57.4 µM],8%,-9%
CC(C)(C)c1ccc(-c2cc(C[C@H]3CNCC[C@H]3CC(=O)Nc3nccs3)no2)cc1,/,/,/,-16%,/,/
c1ccc(OCCN2CCN(Cc3nc(C4CC4)no3)CC2)cc1,/,/,/,16%,/,/
N=C(N)c1cccc(OCc2cccnc2)c1,/,/,/,7.9µM*,/,/
CC(=O)Nc1ccc(NC(=O)c2cc(S(=O)(=O)N3CCCCC3)ccc2C)cc1,1%,-11%,1%,7%,2%,-4%
